Assays:
Assay in all cases: DAPPL (digital affinity profiling via proximity ligation, sequencing); 10 mM Tris-HCl pH 7.5, 50 mM NaCl, 1 mM DTT, 4% glycerol, room temperature, 30 min; GST-TFs on glutathione beads, 16-mer random dsDNA library, 0.1% formaldehyde crosslink after washing; high values mean tight binding
FLI1 = biological target: T1, FLI1 (Homo sapiens, UniProt Q01543 1-452); conditions: protein: recombinant; tags: N-terminal GST; dsDNA, one strand shown
T1 sequence: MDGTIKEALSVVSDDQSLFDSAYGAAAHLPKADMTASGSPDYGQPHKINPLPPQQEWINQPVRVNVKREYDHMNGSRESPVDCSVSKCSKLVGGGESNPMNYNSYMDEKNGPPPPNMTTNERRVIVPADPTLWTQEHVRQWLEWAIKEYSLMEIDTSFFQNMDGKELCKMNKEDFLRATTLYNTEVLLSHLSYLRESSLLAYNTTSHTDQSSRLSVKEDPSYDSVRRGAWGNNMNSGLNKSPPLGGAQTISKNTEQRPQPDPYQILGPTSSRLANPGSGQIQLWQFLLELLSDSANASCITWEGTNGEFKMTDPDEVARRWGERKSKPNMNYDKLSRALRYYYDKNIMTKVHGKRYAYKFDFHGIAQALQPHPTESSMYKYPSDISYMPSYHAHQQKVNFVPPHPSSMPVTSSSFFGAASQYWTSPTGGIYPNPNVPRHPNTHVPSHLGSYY
In short: (§1)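 Binding signal is defined as a hexamer's read frequency for one factor over its frequency for the tag-only sample. To obtain reads, GST-fused human transcription factors were expressed in yeast, captured on glutathione beads, barcoded with DNA and pooled with that sample. Pools met 200 nmole of a 16-mer random double-stranded DNA library in Tris/NaCl/DTT/glycerol buffer for 30 min at room temperature before washing, 0.1% formaldehyde crosslinking, proximity ligation (BsaI/T4 ligase, 1 h, 37 °C), PCR and Illumina NextSeq500 sequencing.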

ELK1 = biological target: T2, ELK1 (Homo sapiens, UniProt P19419 1-428); conditions: protein: recombinant; tags: N-terminal GST; dsDNA, one strand shown
T2 sequence: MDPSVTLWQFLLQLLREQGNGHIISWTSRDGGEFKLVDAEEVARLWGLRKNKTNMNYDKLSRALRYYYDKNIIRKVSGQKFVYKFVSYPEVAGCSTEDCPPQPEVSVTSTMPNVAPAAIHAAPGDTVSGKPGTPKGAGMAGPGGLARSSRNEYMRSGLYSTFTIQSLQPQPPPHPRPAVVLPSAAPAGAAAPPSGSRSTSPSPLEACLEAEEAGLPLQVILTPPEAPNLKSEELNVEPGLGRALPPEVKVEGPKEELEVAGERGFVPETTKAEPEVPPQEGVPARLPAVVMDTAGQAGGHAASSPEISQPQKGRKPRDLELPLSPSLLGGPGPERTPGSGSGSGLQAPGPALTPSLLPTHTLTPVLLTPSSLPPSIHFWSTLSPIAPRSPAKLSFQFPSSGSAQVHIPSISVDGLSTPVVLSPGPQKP
In short: as §1

GABPA = biological target: T3, GABPA (Homo sapiens, UniProt Q06546 1-454); conditions: protein: recombinant; tags: N-terminal GST; dsDNA, one strand shown
T3 sequence: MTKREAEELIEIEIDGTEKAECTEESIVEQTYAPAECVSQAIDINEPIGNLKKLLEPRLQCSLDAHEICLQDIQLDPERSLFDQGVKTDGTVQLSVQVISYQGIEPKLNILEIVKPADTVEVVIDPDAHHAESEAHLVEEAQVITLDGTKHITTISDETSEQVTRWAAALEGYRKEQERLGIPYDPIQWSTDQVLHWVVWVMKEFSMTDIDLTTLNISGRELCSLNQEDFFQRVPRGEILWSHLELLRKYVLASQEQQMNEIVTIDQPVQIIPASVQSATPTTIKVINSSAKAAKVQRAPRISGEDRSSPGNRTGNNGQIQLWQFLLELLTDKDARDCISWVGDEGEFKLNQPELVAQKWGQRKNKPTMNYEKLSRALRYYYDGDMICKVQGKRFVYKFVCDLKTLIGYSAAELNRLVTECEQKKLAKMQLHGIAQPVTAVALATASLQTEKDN
In short: as §1

ERG = biological target: T4, ERG (Homo sapiens, UniProt P11308 1-479); conditions: protein: recombinant; tags: N-terminal GST; dsDNA, one strand shown
T4 sequence: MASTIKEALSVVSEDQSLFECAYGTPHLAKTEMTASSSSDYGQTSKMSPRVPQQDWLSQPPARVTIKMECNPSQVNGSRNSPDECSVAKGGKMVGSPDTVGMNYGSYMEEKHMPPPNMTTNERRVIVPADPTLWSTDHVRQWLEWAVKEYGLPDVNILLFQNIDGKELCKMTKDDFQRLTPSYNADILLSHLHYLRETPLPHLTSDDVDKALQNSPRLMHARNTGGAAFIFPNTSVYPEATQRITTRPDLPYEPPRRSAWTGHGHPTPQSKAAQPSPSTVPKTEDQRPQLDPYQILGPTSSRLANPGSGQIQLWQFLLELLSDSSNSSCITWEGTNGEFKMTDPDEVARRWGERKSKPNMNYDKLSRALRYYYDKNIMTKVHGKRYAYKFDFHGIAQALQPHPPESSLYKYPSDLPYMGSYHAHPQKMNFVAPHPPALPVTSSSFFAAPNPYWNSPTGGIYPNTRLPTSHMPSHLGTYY
In short: as §1

ELF1 = ELF1 (Homo sapiens, UniProt P32519 1-619); conditions: protein: recombinant; tags: N-terminal GST; dsDNA, one strand shown
Chain of ELF1 (P32519 whole entry): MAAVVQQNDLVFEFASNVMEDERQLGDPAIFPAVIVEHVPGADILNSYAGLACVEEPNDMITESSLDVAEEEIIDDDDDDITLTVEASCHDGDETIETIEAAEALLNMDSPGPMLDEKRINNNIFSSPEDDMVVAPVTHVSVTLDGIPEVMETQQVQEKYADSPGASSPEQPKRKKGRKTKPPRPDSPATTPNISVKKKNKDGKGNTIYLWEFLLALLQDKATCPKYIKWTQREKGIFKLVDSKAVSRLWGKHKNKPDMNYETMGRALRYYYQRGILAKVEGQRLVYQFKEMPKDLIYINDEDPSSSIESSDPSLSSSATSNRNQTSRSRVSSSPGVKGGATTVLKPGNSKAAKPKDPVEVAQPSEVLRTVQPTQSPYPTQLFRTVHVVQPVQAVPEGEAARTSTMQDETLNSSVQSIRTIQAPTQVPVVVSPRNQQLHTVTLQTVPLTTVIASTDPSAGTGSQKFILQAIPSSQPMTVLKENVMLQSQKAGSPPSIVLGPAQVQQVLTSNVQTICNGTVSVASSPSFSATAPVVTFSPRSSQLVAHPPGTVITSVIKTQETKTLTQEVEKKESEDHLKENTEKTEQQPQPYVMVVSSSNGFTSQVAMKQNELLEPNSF
In short: as §1

EHF = biological target: T5, EHF (Homo sapiens, UniProt Q9NZC4 1-300); conditions: protein: recombinant; tags: N-terminal GST; dsDNA, one strand shown
T5 sequence: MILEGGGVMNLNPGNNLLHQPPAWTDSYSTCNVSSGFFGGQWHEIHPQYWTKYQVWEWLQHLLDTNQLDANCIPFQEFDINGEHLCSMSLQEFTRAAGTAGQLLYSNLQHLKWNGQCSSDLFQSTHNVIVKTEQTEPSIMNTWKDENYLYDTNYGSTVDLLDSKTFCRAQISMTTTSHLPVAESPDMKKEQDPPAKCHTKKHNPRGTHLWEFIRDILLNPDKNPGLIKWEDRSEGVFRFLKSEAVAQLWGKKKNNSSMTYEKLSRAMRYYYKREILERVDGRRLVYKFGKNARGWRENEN
In short: as §1

SPI1 = SPI1 (Homo sapiens, UniProt P17947 1-270); conditions: protein: recombinant; tags: N-terminal GST; dsDNA, one strand shown
In short: as §1

SPIB = SPIB (Homo sapiens, UniProt Q01892 1-262); conditions: protein: recombinant; tags: N-terminal GST; dsDNA, one strand shown
Chain of SPIB (Q01892 whole entry): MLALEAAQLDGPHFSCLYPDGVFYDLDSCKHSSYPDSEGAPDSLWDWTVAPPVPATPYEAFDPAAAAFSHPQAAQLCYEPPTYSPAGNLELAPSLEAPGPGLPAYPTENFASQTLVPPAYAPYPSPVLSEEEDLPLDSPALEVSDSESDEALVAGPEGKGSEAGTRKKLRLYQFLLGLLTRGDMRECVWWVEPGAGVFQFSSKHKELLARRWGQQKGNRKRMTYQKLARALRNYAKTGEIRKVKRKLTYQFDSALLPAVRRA
In short: as §1

ELK3 = biological target: T6, ELK3 (Homo sapiens, UniProt P41970 1-407); conditions: protein: recombinant; tags: N-terminal GST; dsDNA, one strand shown
T6 sequence: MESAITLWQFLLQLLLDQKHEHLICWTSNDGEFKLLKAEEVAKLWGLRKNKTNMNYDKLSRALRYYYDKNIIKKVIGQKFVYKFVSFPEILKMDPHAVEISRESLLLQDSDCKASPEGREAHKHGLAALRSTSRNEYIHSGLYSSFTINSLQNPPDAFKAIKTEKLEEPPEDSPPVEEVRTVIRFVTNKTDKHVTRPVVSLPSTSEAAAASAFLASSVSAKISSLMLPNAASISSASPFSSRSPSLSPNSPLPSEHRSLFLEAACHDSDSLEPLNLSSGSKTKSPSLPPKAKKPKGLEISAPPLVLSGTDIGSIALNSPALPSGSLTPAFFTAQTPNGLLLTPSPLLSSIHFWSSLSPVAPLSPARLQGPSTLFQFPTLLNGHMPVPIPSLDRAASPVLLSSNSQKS
In short: as §1

FEV = biological target: T7, FEV (Homo sapiens, UniProt Q99581 1-238); conditions: protein: recombinant; tags: N-terminal GST; dsDNA, one strand shown
T7 sequence: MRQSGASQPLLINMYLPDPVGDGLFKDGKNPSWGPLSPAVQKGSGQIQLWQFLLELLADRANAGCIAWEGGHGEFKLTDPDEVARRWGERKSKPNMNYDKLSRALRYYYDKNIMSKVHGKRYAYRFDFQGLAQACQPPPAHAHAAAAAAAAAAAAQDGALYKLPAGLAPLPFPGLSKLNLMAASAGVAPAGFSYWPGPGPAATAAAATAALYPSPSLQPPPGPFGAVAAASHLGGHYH
In short: as §1

ETV5 = ETV5 (Homo sapiens, UniProt P41161 1-510); conditions: protein: recombinant; tags: N-terminal GST; dsDNA, one strand shown
Chain of ETV5 (P41161 whole entry): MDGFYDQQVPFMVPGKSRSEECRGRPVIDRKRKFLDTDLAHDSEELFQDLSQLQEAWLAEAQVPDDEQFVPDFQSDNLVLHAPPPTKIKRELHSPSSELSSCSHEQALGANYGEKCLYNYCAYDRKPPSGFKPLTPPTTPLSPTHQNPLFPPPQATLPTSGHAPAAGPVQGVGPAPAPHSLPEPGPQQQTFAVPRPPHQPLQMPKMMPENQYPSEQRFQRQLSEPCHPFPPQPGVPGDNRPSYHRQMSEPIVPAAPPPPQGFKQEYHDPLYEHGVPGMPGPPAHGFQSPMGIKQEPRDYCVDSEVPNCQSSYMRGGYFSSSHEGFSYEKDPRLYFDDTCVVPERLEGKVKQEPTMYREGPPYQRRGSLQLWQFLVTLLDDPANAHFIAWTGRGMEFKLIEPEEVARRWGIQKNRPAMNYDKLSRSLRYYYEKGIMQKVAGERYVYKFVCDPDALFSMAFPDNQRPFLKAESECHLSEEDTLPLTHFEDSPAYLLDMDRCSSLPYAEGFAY
In short: as §1

HSF1 = HSF1 (Homo sapiens, UniProt Q00613 1-529); conditions: protein: recombinant; tags: N-terminal GST; chain copies: 3; dsDNA, one strand shown
Chain of HSF1 (Q00613 whole entry): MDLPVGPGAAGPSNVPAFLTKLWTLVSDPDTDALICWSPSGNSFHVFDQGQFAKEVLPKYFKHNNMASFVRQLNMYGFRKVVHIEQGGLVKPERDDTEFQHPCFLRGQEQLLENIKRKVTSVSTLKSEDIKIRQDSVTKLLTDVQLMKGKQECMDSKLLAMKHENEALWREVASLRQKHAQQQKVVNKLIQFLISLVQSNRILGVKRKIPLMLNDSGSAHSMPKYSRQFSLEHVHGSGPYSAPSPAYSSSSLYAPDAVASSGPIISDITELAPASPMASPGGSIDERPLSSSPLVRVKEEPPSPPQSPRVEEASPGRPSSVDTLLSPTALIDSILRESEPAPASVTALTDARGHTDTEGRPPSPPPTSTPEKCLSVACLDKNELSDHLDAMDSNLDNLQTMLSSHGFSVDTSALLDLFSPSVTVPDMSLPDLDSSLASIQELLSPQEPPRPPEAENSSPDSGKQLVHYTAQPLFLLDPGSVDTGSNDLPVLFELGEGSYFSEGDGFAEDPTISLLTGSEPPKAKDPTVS
In short: as §1

SPIC = biological target: T8, SPIC (Homo sapiens, UniProt Q8N5J4 1-248); conditions: protein: recombinant; tags: N-terminal GST; dsDNA, one strand shown
T8 sequence: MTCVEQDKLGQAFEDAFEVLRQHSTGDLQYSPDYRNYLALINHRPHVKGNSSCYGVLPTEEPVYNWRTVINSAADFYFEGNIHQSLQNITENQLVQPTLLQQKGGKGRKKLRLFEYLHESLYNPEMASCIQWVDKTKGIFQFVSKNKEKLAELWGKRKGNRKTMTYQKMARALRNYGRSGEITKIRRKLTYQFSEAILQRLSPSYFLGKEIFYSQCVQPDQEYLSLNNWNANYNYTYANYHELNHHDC
In short: as §1

ELF4 = ELF4 (Homo sapiens, UniProt Q99607 1-663); conditions: protein: recombinant; tags: N-terminal GST; dsDNA, one strand shown
Chain of ELF4 (Q99607 whole entry): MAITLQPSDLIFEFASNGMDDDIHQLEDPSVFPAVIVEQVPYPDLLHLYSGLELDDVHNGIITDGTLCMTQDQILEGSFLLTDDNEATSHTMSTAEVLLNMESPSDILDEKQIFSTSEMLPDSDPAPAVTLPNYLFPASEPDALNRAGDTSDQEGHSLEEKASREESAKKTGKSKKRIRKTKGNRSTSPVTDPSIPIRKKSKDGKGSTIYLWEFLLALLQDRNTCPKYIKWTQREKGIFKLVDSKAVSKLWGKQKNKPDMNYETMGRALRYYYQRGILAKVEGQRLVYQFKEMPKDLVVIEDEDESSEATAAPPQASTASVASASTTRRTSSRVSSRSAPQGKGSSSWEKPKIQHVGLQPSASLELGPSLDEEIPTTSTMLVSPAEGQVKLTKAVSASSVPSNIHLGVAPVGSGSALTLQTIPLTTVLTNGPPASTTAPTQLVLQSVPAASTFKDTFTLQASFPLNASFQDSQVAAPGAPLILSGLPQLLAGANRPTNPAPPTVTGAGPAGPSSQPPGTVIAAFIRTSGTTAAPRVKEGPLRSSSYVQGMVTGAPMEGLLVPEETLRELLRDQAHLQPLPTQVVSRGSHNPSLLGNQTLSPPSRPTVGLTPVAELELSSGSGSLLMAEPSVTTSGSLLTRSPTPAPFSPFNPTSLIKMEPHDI
In short: as §1

ELK4 = biological target: T9, ELK4 (Homo sapiens, UniProt P28324-2 1-405); conditions: protein: recombinant; tags: N-terminal GST; dsDNA, one strand shown
T9 sequence: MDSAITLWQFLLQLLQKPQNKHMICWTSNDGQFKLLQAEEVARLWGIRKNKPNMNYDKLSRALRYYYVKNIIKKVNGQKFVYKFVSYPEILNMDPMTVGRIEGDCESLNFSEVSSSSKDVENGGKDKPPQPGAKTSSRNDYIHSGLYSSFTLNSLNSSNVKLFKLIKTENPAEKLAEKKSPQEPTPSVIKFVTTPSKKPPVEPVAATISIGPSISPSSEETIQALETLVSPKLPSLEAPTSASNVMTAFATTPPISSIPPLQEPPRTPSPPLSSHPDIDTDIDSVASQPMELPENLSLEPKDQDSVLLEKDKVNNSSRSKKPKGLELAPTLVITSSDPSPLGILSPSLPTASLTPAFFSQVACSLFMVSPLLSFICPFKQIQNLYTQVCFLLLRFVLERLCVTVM
In short: as §1

ETV2 = biological target: T10, ETV2 (Homo sapiens, UniProt O00321 1-342); conditions: protein: recombinant; tags: N-terminal GST; dsDNA, one strand shown
T10 sequence: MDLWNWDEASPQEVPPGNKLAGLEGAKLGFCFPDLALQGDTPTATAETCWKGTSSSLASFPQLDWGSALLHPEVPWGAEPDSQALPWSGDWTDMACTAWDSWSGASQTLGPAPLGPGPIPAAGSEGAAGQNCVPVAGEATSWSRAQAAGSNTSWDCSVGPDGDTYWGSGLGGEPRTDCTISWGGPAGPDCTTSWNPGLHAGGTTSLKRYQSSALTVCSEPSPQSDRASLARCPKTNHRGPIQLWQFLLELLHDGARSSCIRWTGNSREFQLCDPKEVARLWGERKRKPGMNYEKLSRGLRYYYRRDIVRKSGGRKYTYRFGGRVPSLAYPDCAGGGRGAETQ
In short: as §1

ELF3 = biological target: T11, ELF3 (Homo sapiens, UniProt P78545 1-371); conditions: protein: recombinant; tags: N-terminal GST; dsDNA, one strand shown
T11 sequence: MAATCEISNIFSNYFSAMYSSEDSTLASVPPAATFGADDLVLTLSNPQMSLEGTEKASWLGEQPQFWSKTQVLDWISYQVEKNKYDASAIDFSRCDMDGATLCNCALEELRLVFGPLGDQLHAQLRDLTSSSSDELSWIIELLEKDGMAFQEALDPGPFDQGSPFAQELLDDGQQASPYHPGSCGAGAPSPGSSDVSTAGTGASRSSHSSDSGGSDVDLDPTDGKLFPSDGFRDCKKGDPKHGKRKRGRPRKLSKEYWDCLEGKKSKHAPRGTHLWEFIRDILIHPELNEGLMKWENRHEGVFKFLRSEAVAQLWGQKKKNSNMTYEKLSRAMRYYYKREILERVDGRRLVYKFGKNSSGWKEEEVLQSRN
In short: as §1

CRX = CRX (Homo sapiens, UniProt O43186 1-299); conditions: protein: recombinant; tags: N-terminal GST; dsDNA, one strand shown
Chain of CRX (O43186 whole entry): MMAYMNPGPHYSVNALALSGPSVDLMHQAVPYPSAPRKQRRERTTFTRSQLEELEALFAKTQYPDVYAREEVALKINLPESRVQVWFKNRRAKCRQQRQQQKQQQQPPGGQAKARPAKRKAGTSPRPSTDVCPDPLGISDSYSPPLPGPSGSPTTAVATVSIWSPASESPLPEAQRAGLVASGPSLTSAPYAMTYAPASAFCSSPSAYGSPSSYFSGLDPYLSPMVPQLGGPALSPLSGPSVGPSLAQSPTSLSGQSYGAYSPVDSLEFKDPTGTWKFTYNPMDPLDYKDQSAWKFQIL
In short: as §1

ETV1 = ETV1 (Homo sapiens, UniProt P50549 1-477); conditions: protein: recombinant; tags: N-terminal GST; dsDNA, one strand shown
Chain of ETV1 (P50549 whole entry): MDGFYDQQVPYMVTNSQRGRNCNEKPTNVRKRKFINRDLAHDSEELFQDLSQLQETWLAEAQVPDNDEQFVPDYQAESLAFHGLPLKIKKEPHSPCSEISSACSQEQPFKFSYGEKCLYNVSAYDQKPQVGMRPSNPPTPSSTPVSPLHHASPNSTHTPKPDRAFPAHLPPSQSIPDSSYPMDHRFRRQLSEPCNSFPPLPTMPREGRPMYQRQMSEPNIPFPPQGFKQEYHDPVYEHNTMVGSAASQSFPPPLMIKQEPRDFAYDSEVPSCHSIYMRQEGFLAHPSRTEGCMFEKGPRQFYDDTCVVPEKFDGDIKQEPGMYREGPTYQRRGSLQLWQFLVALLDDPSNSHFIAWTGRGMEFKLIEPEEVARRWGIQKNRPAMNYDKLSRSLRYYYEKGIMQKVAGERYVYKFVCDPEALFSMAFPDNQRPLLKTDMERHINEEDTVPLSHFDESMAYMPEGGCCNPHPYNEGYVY
In short: as §1

Q: What does the source list for TGATGC?
A: binding signal (FLI1): 1.49 fold enrichment (6-mer frequency, TF over GST control); binding signal (ELK1): 1.63 fold enrichment (6-mer frequency, TF over GST control); binding signal (GABPA): 1.65 fold enrichment (6-mer frequency, TF over GST control); binding signal (ERG): 1.4 fold enrichment (6-mer frequency, TF over GST control); binding signal (ELF1): 1.64 fold enrichment (6-mer frequency, TF over GST control); binding signal (EHF): 1.58 fold enrichment (6-mer frequency, TF over GST control); binding signal (SPI1): 1.42 fold enrichment (6-mer frequency, TF over GST control); binding signal (SPIB): 1.47 fold enrichment (6-mer frequency, TF over GST control); binding signal (ELK3): 1.72 fold enrichment (6-mer frequency, TF over GST control); binding signal (FEV): 1.44 fold enrichment (6-mer frequency, TF over GST control); binding signal (ETV5): 1.49 fold enrichment (6-mer frequency, TF over GST control); binding signal (HSF1): 1.27 fold enrichment (6-mer frequency, TF over GST control); binding signal (SPIC): 1.72 fold enrichment (6-mer frequency, TF over GST control); binding signal (ELF4): 1.66 fold enrichment (6-mer frequency, TF over GST control); binding signal (ELK4): 1.6 fold enrichment (6-mer frequency, TF over GST control); binding signal (ETV2): 1.49 fold enrichment (6-mer frequency, TF over GST control); binding signal (ELF3): 1.71 fold enrichment (6-mer frequency, TF over GST control); binding signal (CRX): 1.34 fold enrichment (6-mer frequency, TF over GST control); binding signal (ETV1): 1.55 fold enrichment (6-mer frequency, TF over GST control)

Source: article PMC7862700, “An all-to-all approach to the identification of sequence-specific readers for epigenetic DNA modifications on cytosine”
